High-throughput results as filed in PubChem BioAssay.
In the library only some 7.9% were active in any assay of this set; here they are far more common.
PLAP activator = PLAP enzyme activators, biochemical, luminescence, HTS; Alkaline phosphatase, placental type (Homo sapiens), P05187; purified PLAP enzyme, luminescent substrate read-out; hits give high values; activation fold at 20 µM; 96,000 tested, 1.2% active; in the data active = activation fold above about 2
M1 ag = M1 muscarinic receptor agonists, primary screen, CHO-M1 cells, Fluo-4 calcium, agonist mode; Fluo-4 calcium fluorescence; hits give high values; 64,000 tested, 3% active; B-score at 10 µM;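 active = fluorescence rise, raw or as B-score row- and column-corrected plate score, outside the 99.7% band of its plate's samples, either direction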
Cav32 inh = Cav3.2 calcium influx blockers – cell-based, Fluo-4 calcium fluorescence, FDSS, MLSMR library, primary screen. Cav3.2-expressing cells; hits give low values. B-score at 10 µM. 100,000 tested, 4% active. AID 449739, 2010;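 active = single-dose well whose peak fluorescence ratio is a statistical outlier from its plate by either plate-standardised score or position-corrected B-score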
Target sequence (O95180 whole entry, looked up): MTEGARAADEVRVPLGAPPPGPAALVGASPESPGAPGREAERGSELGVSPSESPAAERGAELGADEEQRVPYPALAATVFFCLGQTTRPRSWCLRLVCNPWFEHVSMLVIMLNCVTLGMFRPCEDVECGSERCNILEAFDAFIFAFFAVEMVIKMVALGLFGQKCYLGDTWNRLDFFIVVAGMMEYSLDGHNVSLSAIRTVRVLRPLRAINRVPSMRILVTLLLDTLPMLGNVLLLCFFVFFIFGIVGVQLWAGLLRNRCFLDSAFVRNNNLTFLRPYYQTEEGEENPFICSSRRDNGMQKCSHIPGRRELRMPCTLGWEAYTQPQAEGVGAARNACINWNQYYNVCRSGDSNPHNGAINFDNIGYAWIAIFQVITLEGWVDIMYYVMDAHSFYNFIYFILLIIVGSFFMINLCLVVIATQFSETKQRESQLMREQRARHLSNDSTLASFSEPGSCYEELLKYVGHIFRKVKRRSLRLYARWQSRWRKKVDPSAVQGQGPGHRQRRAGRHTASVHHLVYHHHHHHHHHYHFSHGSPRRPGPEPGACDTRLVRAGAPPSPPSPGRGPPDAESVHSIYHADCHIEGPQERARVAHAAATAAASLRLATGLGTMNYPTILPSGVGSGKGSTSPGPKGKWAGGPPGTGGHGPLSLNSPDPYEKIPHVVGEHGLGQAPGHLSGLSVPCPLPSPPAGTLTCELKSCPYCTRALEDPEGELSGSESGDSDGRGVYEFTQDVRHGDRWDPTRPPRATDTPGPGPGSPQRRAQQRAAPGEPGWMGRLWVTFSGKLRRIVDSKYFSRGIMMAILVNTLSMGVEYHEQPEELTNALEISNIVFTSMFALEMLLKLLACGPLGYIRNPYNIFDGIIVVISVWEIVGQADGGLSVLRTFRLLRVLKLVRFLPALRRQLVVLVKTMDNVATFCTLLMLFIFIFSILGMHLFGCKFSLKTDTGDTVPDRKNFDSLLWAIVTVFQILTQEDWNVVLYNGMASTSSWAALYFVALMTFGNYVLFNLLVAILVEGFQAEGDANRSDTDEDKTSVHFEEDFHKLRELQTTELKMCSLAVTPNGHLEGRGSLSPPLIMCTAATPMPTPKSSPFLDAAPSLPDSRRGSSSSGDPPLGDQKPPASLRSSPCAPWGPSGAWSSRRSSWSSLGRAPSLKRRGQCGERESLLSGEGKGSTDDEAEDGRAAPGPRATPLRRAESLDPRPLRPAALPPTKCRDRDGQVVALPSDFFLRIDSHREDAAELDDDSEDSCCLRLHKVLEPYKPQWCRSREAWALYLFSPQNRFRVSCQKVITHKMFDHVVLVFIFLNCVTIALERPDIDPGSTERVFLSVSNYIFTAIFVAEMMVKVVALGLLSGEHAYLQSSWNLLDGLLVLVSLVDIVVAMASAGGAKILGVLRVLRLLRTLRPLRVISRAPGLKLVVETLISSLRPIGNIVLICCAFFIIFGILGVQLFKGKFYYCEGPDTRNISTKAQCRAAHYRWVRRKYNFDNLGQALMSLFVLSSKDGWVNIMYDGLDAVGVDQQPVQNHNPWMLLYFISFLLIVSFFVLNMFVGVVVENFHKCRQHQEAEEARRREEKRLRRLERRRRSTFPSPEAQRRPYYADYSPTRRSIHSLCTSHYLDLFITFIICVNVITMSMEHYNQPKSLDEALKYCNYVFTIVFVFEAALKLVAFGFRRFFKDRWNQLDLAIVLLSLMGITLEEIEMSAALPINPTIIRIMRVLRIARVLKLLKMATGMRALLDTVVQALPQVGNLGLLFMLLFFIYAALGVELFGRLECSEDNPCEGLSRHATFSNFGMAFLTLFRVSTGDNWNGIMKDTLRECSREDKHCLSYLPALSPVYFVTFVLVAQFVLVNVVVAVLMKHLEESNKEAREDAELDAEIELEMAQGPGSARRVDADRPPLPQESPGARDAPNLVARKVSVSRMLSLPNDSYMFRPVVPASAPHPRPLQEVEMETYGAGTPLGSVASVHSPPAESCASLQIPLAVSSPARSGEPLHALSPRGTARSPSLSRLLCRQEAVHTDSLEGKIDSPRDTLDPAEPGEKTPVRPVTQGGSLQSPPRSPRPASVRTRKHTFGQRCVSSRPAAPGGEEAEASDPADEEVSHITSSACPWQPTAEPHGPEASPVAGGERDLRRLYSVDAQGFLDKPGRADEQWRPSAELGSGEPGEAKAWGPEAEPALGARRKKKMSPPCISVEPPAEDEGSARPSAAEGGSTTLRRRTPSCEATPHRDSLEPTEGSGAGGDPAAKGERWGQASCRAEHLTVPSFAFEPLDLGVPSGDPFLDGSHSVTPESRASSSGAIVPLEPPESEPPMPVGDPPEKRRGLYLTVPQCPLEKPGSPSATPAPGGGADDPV
Her2 expr inh = inhibitors of Her2 protein expression, primary screen, SKBR-3 cells, AlphaScreen, 66K library; AID 645, 2007; 65,000 tested, 0.69% active; Receptor tyrosine-protein kinase erbB-2 (Homo sapiens), P04626; SKBR-3 HER2 protein level, 18-24 h; hits give low values; HER2 level % of control, % at 10 µM;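 active = HER2 level under 5% of the carrier-only control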;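 also: 100% = DMSO carrier and 0% = 500 nM PU-H71 HSP90 inhibitor; lower value means stronger loss of Her2 protein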
M1 antag = antagonists of rat M1 muscarinic receptor | Muscarinic acetylcholine receptor M1 (Rattus norvegicus), P08482 | CHO-M1 cells, Fluo-4 calcium, ACh EC80 antagonist mode; hits give low values | B-score at 10 µM | 64,000 tested, 3.4% active;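 active = calcium fluorescence response, raw or row-and-column corrected B-score, differing from the plate sample mean either way at a set confidence level, mostly lower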
* marks the source's active call; other numbers are inactive results; x = no result given.

SMILES	PLAP activator	M1 ag	Cav32 inh	Her2 expr inh	M1 antag
CCC1CCCCN1C(=O)CSc1nc2ccsc2c(=O)n1Cc1ccccc1 (stereo not given)	1.4	x	-4.9*	x	x
COc1cc(C2Nc3ccc4ncccc4c3C3=C2C(=O)CCC3)ccc1O (stereo not given)	0.9	-0.034	1.1	78	0.7
Cc1ccc(C(=O)Nc2ccccc2Oc2ccccc2)cc1[N+](=O)[O-]	0.6	x	-4.1*	x	x
CC(C)(C)C(=O)COC(=O)CNC(=O)c1ccc(Oc2ccccc2)cc1	0.9	x	-3.7*	x	x
C#CCOCCOCCOCCNc1nc(N2CCN(C(=O)Cn3cc(CC(C)O)nn3)CC2)nc(N2CCN(C(=O)[C@H](C)n3cc(CCCN=C(N)N)nn3)CC2)n1 (stereo not given in full)	x	x	0.58	x	x
CC(N=C1NS(=O)(=O)c2ccccc21)c1ccccc1 (stereo not given)	1.2	-0.056	-0.62	116	-1.7
COc1ccc(NC(=O)CSc2nnc(Cc3cccs3)n2-c2ccc(C)cc2)cc1	0.8	x	-5.3*	x	x
Cc1ccc(C(c2sc3nc(C)nn3c2O)N2CCN(CCO)CC2)cc1 (stereo not given)	x	-0.18	0.016	71	0.72
CCOc1ccc(C2C(C#N)=C(N)SC(N)=C2C#N)cc1OCC	2.6*	0.065	0.18	x	1.2
O=C(NN1C(=O)/C(=C/c2cccnc2)SC1=S)C(c1ccccc1)c1ccccc1	1.5	x	-2.4	x	x
Cc1cc(/C=C(/C#N)c2cccc(Cl)c2)c(C)n1C	1	x	x	x	x
CCc1ccc(C(C(=O)NCc2ccc(OC)cc2)N(CCOC)C(=O)Cc2cccs2)cc1 (stereo not given)	0.9	x	-3.5	x	x
Clc1cccc(COn2c(-c3ccc(Cl)cc3Cl)nc3ncccc32)c1	1.5	x	-4.1*	x	x
Cn1c(=O)oc2cc(S(=O)(=O)N3CCCC(C(=O)NC4CCCc5ccccc54)C3)ccc21 (stereo not given)	1.2	x	0.81	x	x
CSCC[C@H](NC(=O)c1ccc(Cl)c(S(=O)(=O)N2CCCC2)c1)c1nc2ccccc2[nH]1	1	x	-2.6	x	x
O=S(=O)(N/N=C\c1ccc2c(c1)OCO2)c1ccc(Cl)cc1	1.2	x	-0.71	x	x
Cc1ccc(NC(=O)CSc2nnc(Cc3cccn3C)n2-c2ccc(F)cc2)c(C)c1	1.3	0.67	-10*	96	-0.48
Cc1cc(C)n(-c2nnc(C)n2/N=C/c2ccco2)n1	0.9	0.45	0.16	136	-0.46
Cc1nc2c(-c3ccccc3)c(C)nn2c(C)c1CCC(=O)NC(C)CCc1ccco1 (stereo not given)	1.7	x	-5.7*	x	x
Cc1cccn2c(=O)c3cc(C#N)c(=NC(=O)c4ccccc4)n(Cc4ccco4)c3nc12	x	19*	x	x	-0.72
O=C(CSc1ncn[nH]1)Nc1ccc(Cl)c(Cl)c1	1.4	-1.7	-0.0068	48	-0.0086
CCOc1cc(S(=O)(=O)n2cc(-c3ccc(F)cc3)c(N)n2)cc(OCC)c1OCC	0.8	1.5	-5.5*	80	-0.4
C=CCc1ccccc1OCC(O)CN1CCN(c2ccccc2OC)CC1 (stereo not given)	1.7	0.68	-3.3	146	-0.62
CCOc1ccc(OCC)c(NC(=O)CCn2c(=O)oc3ccccc32)c1	0.9	0.25	0.036	104	-0.32
O=C(NC1CCCc2ccccc21)c1cccc(S(=O)(=O)N2CCN(c3ccccc3)CC2)c1 (stereo not given)	1.5	x	-10*	x	x
SMILES	PLAP activator	M1 ag	Cav32 inh	Her2 expr inh	M1 antag
COC(=O)c1cccc(COC(=O)c2ccc(CS(=O)(=O)c3ccc(C)cc3)cc2)c1	1.2	x	0.029	x	x
O=c1cc(O)c2c(=O)n3c4c(cccc4c2o1)CCC3	x	-0.47	x	92	0.064
CCOc1cc(C(=O)CSc2nnc(CNc3ccc(Cl)cc3)o2)ccc1NC(=O)CC	0.9	0.018	-0.12	-22*	0.16
O=C(CSc1ncn[nH]1)N1CCN(S(=O)(=O)c2ccc(Cl)cc2)CC1	2.1*	x	-0.095	x	x
CCOC(=O)CSc1nnc(CSc2nc3sc4c(c3c(=O)[nH]2)CCCC4)n1-c1ccccc1	1.2	x	-6*	x	x
O=C1c2ccccc2S(=O)(=O)c2cc(N3CCc4ccccc4C3)ccc21	x	x	-0.38	x	x
COc1ccc(C(c2nnnn2C(C)(C)C)N2CCN(c3nc4ccccc4s3)CC2)cc1 (stereo not given)	1.6	0.13	-5.3*	91	0.4
COC(=O)c1ccc(C(=O)OC)c(NC(=O)CN(c2ccc3c(c2)OCO3)S(C)(=O)=O)c1	1.7	x	-1.2	x	x
Cc1cc(=O)[nH]c(-n2[nH]c3c(c2=O)CCCC3)n1	2.6*	x	-0.039	x	x
O=S(=O)(NCc1ccccc1)c1cnc[nH]1	1.1	0.74	0.12	90	1.4
COc1ccc(NC(=O)c2ccco2)cc1NC(=O)c1cccc(OC(C)C)c1	1.3	1.5	-5.6*	88	0.11
Cc1nn(Cc2ccccc2)c(C)c1NC(=O)c1noc2c1CCc1ccccc1-2	1.5	x	-6.3*	x	x
O=C(/C=C/Nc1ccccc1)c1ccccc1	0.8	x	x	x	x
